Consider 28 compounds from PubChem BioAssay (NCI).

Assay in all cases: NCI-60 one-dose screen, 48 h (100 = growth as untreated, 0 = no growth, -100 = all killed)
Settings in all cases: 10 µM unless noted

Experiment [1] concerns T-47D breast.
For experiment [2], the system named is BT-549 breast.
Experiment [3] concerns MDA-MB-435 melanoma.
Experiment [4] has as its system SW-620 colon.
For experiment [5], the system named is MCF7 breast.
The subject of experiment [6] is HCT-116 colon.
Experiment [7] has as its system HCC-2998 colon.
Experiment [8] deals with KM12 colon.

This is part of a sample that, as a whole, favours compounds with a hit. Of some 83,000 tested, about 20% had one in any assay.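 Negative percent growth values reflect cell death: -40 means 40% of the cells present at the start died, and -100 means all died.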 A number with no mark means an inactive call. Calls of active or inactive are those of the source. Rule for the calls: active = growth percent below 10; inactive = the rest.

For the compound `O=C1Nc2c(ccc(Cl)c2Cl)/C1=C/c1ccccn1`, the growth in experiment [1] is 56.9%; in experiment [2], 92.1%; in experiment [3], 77.2%; in experiment [4], 76.8%; in experiment [5], 29%; in experiment [6], 24.2%. The growth was 85.1% in experiment [7] and 87.1% in experiment [8].
As for `COc1ccc(C2=NN(C(C)=O)C(c3cn(Cc4ccc(Cl)cc4)c4ccccc34)C2)cc1` (centres undefined), the growth in experiment [1] is 51.8%; in experiment [2], 97.1%; in experiment [3] it was 96.5%; in experiment [4] it was 98.2%; in experiment [5], 84.5%; in experiment [6] it was 86.3%. Moreover, the values for the growth in experiment [7] and in experiment [8] were 95.5% and 86.4%, respectively.
With `COc1ccc(CNC(=O)COc2ccc(/C=N/Nc3nc4ccccc4s3)cc2)cc1`, the growth in experiment [1] was 14.7%; in experiment [2], 12.9%; in experiment [3], 7.82% (active); in experiment [4], 38.6%; in experiment [5], 42.1%; in experiment [6], 10.6%. Also, the growth in experiment [7] is 53.5%; in experiment [8], 1.51% (active).
Turning to `Clc1cc(Cl)cc(N2N=C(c3cccc(Nc4ccncc4)c3)CC2c2ccccc2)c1` (centres undefined), the growth in experiment [1] is 77.7%; in experiment [2] it was 78.2%; in experiment [3], -38.9% (active); in experiment [4] it was -68.6% (active); in experiment [5], -11% (active); in experiment [6], 38.7%. Further, the growth is -58.8% (active) in experiment [7] and -8.16% (active) in experiment [8].
For the compound `O=C(Nc1ccc2cc3ccc(NC(=O)NC4CCCCC4)cc3nc2c1)NC1CCCCC1`, the growth in experiment [1] was 81.9%; in experiment [2], 75%; in experiment [3], 95.3%; in experiment [4] it was 84.3%; in experiment [5], 47.3%; in experiment [6], 65.1%. Besides, the growth in experiment [7] is 101%; in experiment [8] it was 97%.
Consider `COc1cc2nc(-c3ccc(C(F)(F)F)cc3)cc(OCCCN3CCCCC3)c2cc1OC`, for which the growth was 35.3% in experiment [1]; 39.3% in experiment [2]; -6.42% (active) in experiment [3]; 30.4% in experiment [4]; 36.2% in experiment [5]; 25.5% in experiment [6]. The growth was 56% in experiment [7] and 36.6% in experiment [8].
As to `O=S(=O)(NCCCNc1nccc(-c2c(-c3cccc(O)c3)nc3occn23)n1)c1ccc(F)cc1`, the growth was 56.3% in experiment [1]; 87.4% in experiment [2]; 37.3% in experiment [3]; 103% in experiment [4]; 85.2% in experiment [5]; 56.2% in experiment [6]. In addition, the figures for the growth in experiment [7] and in experiment [8] were 109% and 81.9%, respectively.
Take `CN1CCN(CC#CCNC(=O)[C@]23CCC(C)(C)C[C@H]2C2=CC[C@@H]4[C@@]5(C)Cc6c([nH]c7ccccc67)C(C)(C)[C@@H]5CC[C@@]4(C)[C@]2(C)CC3)CC1`: the growth is 94.4% in experiment [1]; 101% in experiment [2]; 47.2% in experiment [3]; 46.8% in experiment [4]; 32.4% in experiment [5]; 22.5% in experiment [6]. Besides, the growth was 80% in experiment [7] and 52.3% in experiment [8].
Regarding `Cn1c(COC(=O)NCCc2ccccn2)nc2c(N3CCOCC3)nc(Cl)nc21`, the growth in experiment [1] was -2.17% (active); in experiment [2], 2.36% (active); in experiment [3], -83.3% (active); in experiment [4] it was -86.2% (active); in experiment [5] it was -43.5% (active); in experiment [6], -69.8% (active). Besides, the figures for the growth in experiment [7] and in experiment [8] were 37.5% and 44.3%, respectively.
With `N#Cc1cc(-c2nc3ccccc3s2)c(=O)n(NS(=O)(=O)c2ccc(Cl)cc2)c1N`, the growth in experiment [1] is 96.6%; in experiment [2] it was 105%; in experiment [3], 101%; in experiment [4] it was 97.7%; in experiment [5], 99.9%; in experiment [6], 98.5%. Moreover, the values for the growth in experiment [7] and in experiment [8] were 111% and 102%, respectively.
As to `CC(N)C(=O)NNc1n[nH]c(=S)n1N` (centres undefined), the growth is 98.6% in experiment [1]; 87.1% in experiment [2]; 96.1% in experiment [3]; 93.1% in experiment [4]; 93.7% in experiment [5]; 103% in experiment [6]. Besides, the growth in experiment [7] and in experiment [8] was 102% each time.
As for `O=C1CCC(NC(=S)Nc2ccccc2)N1` (centres undefined), the growth in experiment [1] was 103%; in experiment [2], 114%; in experiment [3], 109%; in experiment [4] it was 107%; in experiment [5] it was 97.3%; in experiment [6] it was 97.6%. Also, the growth in experiment [7] was 98.7%; in experiment [8], 98%.
Take `NC(=S)N/N=C/c1ccc(OC(=O)COc2cc(Cl)c(Cl)cc2Cl)cn1`: the growth in experiment [1] is 49.3%; in experiment [2] it was 64.3%; in experiment [3], 71.7%; in experiment [4], 59.6%; in experiment [5], 28.5%; in experiment [6] it was 67.9%. In addition, the growth is 63.7% in experiment [7] and 70.9% in experiment [8].
Take `Cc1ccc2[nH]c(=O)cc(-n3nncc3COc3ccc(C=O)cc3)c2c1`: the growth in experiment [1] is 97.5%; in experiment [2] it was 90.8%; in experiment [3], 103%; in experiment [4], 99.4%; in experiment [5], 95.6%; in experiment [6], 108%. Moreover, the results for the growth in experiment [7] and in experiment [8] were 109% and 106%, respectively.
For the compound `C[C@H]1[C@H](C)CC[C@]2(CO)CC[C@]3(C)C(=CC[C@@H]4[C@@]5(C)CCCNC(C)(C)[C@@H]5CC[C@]43C)[C@H]12`, the growth in experiment [1] is 1.1% (active); in experiment [2], -66% (active); in experiment [3], -73.9% (active); in experiment [4], -69.6% (active); in experiment [5] it was -29.4% (active); in experiment [6], -94.7% (active). Further, the figures for the growth in experiment [7] and in experiment [8] were -38.7% (active) and 0.124% (active), respectively.
`FC(F)(F)c1cccc(Nc2ccccc2)c1`: the growth was 101% in experiment [1]; 98.2% in experiment [2]; 101% in experiment [3]; 101% in experiment [4]; 93.5% in experiment [5]; 95.2% in experiment [6]. In addition, the growth in experiment [7] is 98.9%; in experiment [8] it was 102%.
For the compound `C=C1C(=O)O[C@H]2[C@H]1CC/C(COC(=O)NCCc1c[nH]c3ccc(Cl)cc13)=C\CC[C@@]1(C)O[C@@H]21`, the growth is -40% (active) in experiment [1]; -52.9% (active) in experiment [2]; -91.5% (active) in experiment [3]; -87.4% (active) in experiment [4]; 8.5% (active) in experiment [5]; -88.9% (active) in experiment [6]. Moreover, the growth in experiment [7] is 55.1%; in experiment [8], 11.3%.
Consider `O=S(=O)(c1cccc(NC2=Nc3cccc4cccc2c34)c1)N1CCCC1`, for which the growth was 44.5% in experiment [1]; 48% in experiment [2]; 29.3% in experiment [3]; 64.4% in experiment [4]; 51.4% in experiment [5]; 62.8% in experiment [6]. Besides, the growth was 79.5% in experiment [7] and 71.7% in experiment [8].
In the case of `Cc1c(C(=O)NO)sc2ncnc(Nc3ccc(NC(=S)Nc4ccccc4)cc3)c12`, the growth is 113% in experiment [1]; 106% in experiment [2]; 101% in experiment [3]; 105% in experiment [4]; 95.3% in experiment [5]; 105% in experiment [6]. Also, the growth in experiment [7] was 99.9%; in experiment [8] it was 102%.
Regarding `FCc1nc2nc(Cl)c(Cl)nc2[nH]1`, the growth in experiment [1] was 101%; in experiment [2] it was 104%; in experiment [3], 107%; in experiment [4], 103%; in experiment [5], 96.5%; in experiment [6], 101%. For the same compound, the growth in experiment [7] and in experiment [8] was 104% throughout.
For the compound `COc1ccc(-c2nc(N/N=C/c3cccc(O)c3)nc(N3CCOCC3)c2C#N)cc1`, the growth was 72% in experiment [1]; 84.6% in experiment [2]; 97.7% in experiment [3]; 58.9% in experiment [4]; 61.7% in experiment [5]; 59.1% in experiment [6]. For the same compound, the growth is 108% in experiment [7] and 72.2% in experiment [8].
Take `C#Cc1cccc(NC(=O)Nc2ccc(NC(=O)CCl)cc2)c1`: the growth in experiment [1] was -40.2% [8.25 µM] (active); in experiment [2], -64.2% [8.25 µM] (active); in experiment [3], 21.7% [8.25 µM]; in experiment [4], -61.7% [8.25 µM] (active); in experiment [5], 14.1% [8.25 µM]; in experiment [6] it was -0.386% [8.25 µM] (active). Further, the growth in experiment [7] is 82.6% [8.25 µM]; in experiment [8], -27.2% [8.25 µM] (active).
For `O=C(Nc1nc(-c2ccccc2Cl)cs1)c1cc(-c2ccccc2)nc2ccc(Cl)cc12`, the growth in experiment [1] was 74.1%; in experiment [2] it was 11.8%; in experiment [3] it was 8.05% (active); in experiment [4], 29.4%; in experiment [5], 25.8%; in experiment [6], 4.98% (active). The growth in experiment [7] was 95.5%; in experiment [8], 84.2%.
Regarding `Cc1cc2nc(-c3ccccc3)c(-c3ccccc3)nc2cc1C`, the growth in experiment [1] is 86.5%; in experiment [2], 97.5%; in experiment [3] it was 93%; in experiment [4], 99%; in experiment [5], 88.9%; in experiment [6] it was 91.4%. Besides, the growth in experiment [7] and in experiment [8] was 104% in each case.
For `CCOC(=O)c1cnc2c(cnn2CC)c1NN=C(C)C`, the growth in experiment [1] is 87.7%; in experiment [2], 91%; in experiment [3] it was 108%; in experiment [4], 104%; in experiment [5] it was 88.7%; in experiment [6], 86.5%. Besides, the growth in experiment [7] was 94.9%; in experiment [8], 96.5%.
`COc1cc2nc(-c3ccc(C(F)(F)F)cc3)cc(OCCN3CCCC3)c2cc1OC`: the growth in experiment [1] is 86.5%; in experiment [2] it was 70.4%; in experiment [3], 97.2%; in experiment [4] it was 91.2%; in experiment [5], 85.1%; in experiment [6], 67.3%. The growth was 82% in experiment [7] and 93.7% in experiment [8].
With `O=C(Nc1ccc2ncnc(Nc3ccc(Oc4cccc(F)c4)c(Cl)c3)c2c1)c1ccc(CN2CCOCC2)cc1`, the growth in experiment [1] is -9.3% (active); in experiment [2] it was 19.9%; in experiment [3] it was 22%; in experiment [4] it was 38.7%; in experiment [5] it was 10.5%; in experiment [6], 13.7%. Further, the growth is 69% in experiment [7] and 24.6% in experiment [8].
With `CC(O)/C=C/C=C/C(O)CC/C=C/C(=O)NCC(C)(C)O` (centres undefined), the growth in experiment [1] was 86.2%; in experiment [2], 109%; in experiment [3], 110%; in experiment [4] it was 118%; in experiment [5], 78.2%; in experiment [6] it was 93.5%. Moreover, the figures for the growth in experiment [7] and in experiment [8] were 90.6% and 102%, respectively.
